According to the supplement of paper PMC9694430:
Counter-ions that a name gives are not always drawn.

These compounds were tested on LOC_OS01G01410-cb001 (assay: thermal shift delta Tm vs DMSO control; higher = stronger stabilization (binding)). Conditions: 12.5 µM; protein concentration 2 µM.
Procedure, shortened: (§1)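 Purified, E. coli-expressed rice kinase domain constructs were tested by differential scanning fluorimetry in 96-well plates: 19.5 μl of 2 μM kinase in 100 mM potassium phosphate pH 7.5, 150 mM NaCl, 10% glycerol, 5 × SYPRO Orange, plus compound in DMSO. Fluorescence was read from 25°C to 95°C at 0.05°C/s. Melting temperatures came from Boltzmann fits, and the shift is the triplicate mean relative to protein with DMSO alone.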

Compound	thermal shift delta Tm [°C]
CCNC(=O)Nc1ccc(-c2nc(N3CCOC[C@@H]3C)c3c(n2)C(C)(C)S(=O)(=O)C3)cc1	0.67
CN1CCN(c2ccc(OC(F)(F)F)c(Nc3ncc4c(n3)-c3c(c(C(N)=O)nn3CCO)CC4)c2)CC1	0.81
C[C@@H](Oc1cc(-n2cnc3ccc(CN4CCN(C)CC4)cc32)sc1C(N)=O)c1ccccc1C(F)(F)F	0.17
COc1cc(OC)cc(-c2cc3cnc(N)nc3nc2NC(=O)NC(C)(C)C)c1	0.51
COC(=O)c1ccc2c(c1)NC(=O)/C2=C(\Nc1ccc(N(C)C(=O)CN2CCN(C)CC2)cc1)c1ccccc1 [Nintedanib (BIBF 1120)]	2.25
Cc1[nH]c(/C=C2\C(=O)Nc3ccccc32)c(C)c1CCC(=O)O [Orantinib (TSU-68, SU6668)]	4.79
NC1(c2ccc(-c3nc4ccn5c(=O)[nH]nc5c4cc3-c3ccccc3)cc2)CCC1	0.94
N#Cc1ccc2[nH]c(O)c(-c3ccc(CN4CCOCC4)cn3)c2c1	0.79
C=C[C@@](C)(/C=C/c1ccc(O)cc1)CCC=C(C)C [Bakuchiol]	1
Cn1cnc2c(F)c(Nc3ccc(Br)cc3F)c(C(=O)NOCCO)cc21	0.1
CC(C)(C)c1nc(-c2ccc(NC(=O)Nc3cccc(C(F)(F)F)c3)c3ccccc23)c2c(N)nccn12 [kira6]	0.7
CC1=C(C(=O)Nc2cc3cn[nH]c3cc2F)C(c2ccc(C(F)(F)F)cc2)CC(=O)N1 (centres undefined)	0.57
Cc1cn(-c2cc(NC(=O)c3ccc(C)c(Nc4nccc(-c5cnccn5)n4)c3)cc(C(F)(F)F)c2)cn1 [Radotinib]	0.24
COc1ncc(-c2ccc3nccc(-c4ccnnc4)c3c2)cc1NS(=O)(=O)c1ccc(F)cc1F	1.94
CNC(=O)c1cc(COc2nnc(Nc3ccc(Cl)cc3)c3ccoc23)ccn1 [Telatinib]	0.67
COc1cc2nccc(Oc3ccc(NC(=O)C4(C(=O)Nc5ccc(F)cc5)CC4)cc3)c2cc1OC [Cabozantinib malate (XL184)]	0.01
C1=N/C2=N/c3ccc(OCCN4CCCC4)c(c3)COC/C=C/COCc3cccc(c3)C(=C1)N2 [Pacritinib (SB1518)]	2.82
N#Cc1cnc(Nc2cc(NC[C@H]3CNCCO3)c(C(F)(F)F)cn2)cn1	0.36
COc1cc(N2CCN(C)CC2)ccc1Nc1nccc(-c2cn(C)c3cnccc23)n1	1.86

Compound	thermal shift delta Tm [°C]
CC(C)(C)NS(=O)(=O)c1cncc(-c2cc(F)c3nc(N)nn3c2)c1	0.2
CCNC(=O)C#Cc1ccc2c(C(=Nc3ccc(CN(C)C)cc3)c3ccccc3)c(O)[nH]c2c1	1.75
O=C1NC(=O)[C@@H](c2cn3c4c(cccc24)CCC3)[C@@H]1c1c[nH]c2ccccc12 [Tivantinib (ARQ 197)]	0.55
O=S(=O)(c1cccc2c(I)cccc12)N1CCCNCC1	0.23
CCN1CCN(Cc2ccc(C(=O)Nc3ccc(C)c(Oc4ccc5c(c4)CC(=O)N5)c3)cc2C(F)(F)F)CC1	0.03
C[C@@H](Nc1cc(F)cc(F)c1)c1cc(C(=O)N(C)C)cc2c(=O)cc(N3CCOCC3)oc12	0.11
C[C@H](CN(C)C)Oc1nc(Nc2cc3cccc(Cl)c3cn2)cnc1C#N	0.28
CNC(=O)c1cc(Oc2ccc(NC(=O)Nc3ccc(Cl)c(C(F)(F)F)c3)cc2)ccn1 [Sorafenib]	1.65
COc1ccc(Cl)cc1NC(=O)Nc1cc(C)nc2ccccc12	0.77
O=C(c1cccc(Cl)c1F)N1CCN(Cc2cccc(Nc3nccs3)n2)CC1	0.64
CNC(=O)c1ccc(C)c(-n2c(C)cc(OCc3ccc(F)cc3F)c(Br)c2=O)c1	-0.05
CCn1c(-c2nonc2N)nc2c(C#CC(C)(C)O)ncc(OC[C@H]3CCCNC3)c21	1.38
CCC[C@H](NC(=O)/C(C#N)=C/c1cccc(Br)n1)c1ccccc1 [Degrasyn (WP1130)]	-2.54
OC1CCC(Nc2ncc3nc(Nc4c(F)cc(F)cc4F)n([C@H]4CCOC4)c3n2)CC1 (some centres undefined) [Tanzisertib(CC-930)]	0.32
CN(C)C/C=C/C(=O)Nc1cc2c(Nc3ccc(F)c(Cl)c3)ncnc2cc1O[C@H]1CCOC1 [Afatinib (BIBW2992) Dimaleate]	0.1
Cc1cc(O)c(-c2ccc([C@@H](C)CN)cc2)c2c1[nH]c(=O)c1sccc12 [OTS514 hydrochloride]	0.18
Cc1ccc(F)c(NC(=O)Nc2ccc(-c3cccc4[nH]nc(N)c34)cc2)c1 [Linifanib (ABT-869)]	3
COc1cc(N2CCC(N(C)C)CC2)ccc1Nc1ncc(Cl)c(Nc2ccccc2P(C)(C)=O)n1	0.42

Each compound was assayed on LOC_OS01G02750-cb003 in the same assay as above. Conditions: 12.5 µM; protein concentration 2 µM.
Procedure, shortened: as §1

Compound	thermal shift delta Tm [°C]
CCNC(=O)Nc1ccc(-c2nc(N3CCOC[C@@H]3C)c3c(n2)C(C)(C)S(=O)(=O)C3)cc1	1.05
CN1CCN(c2ccc(OC(F)(F)F)c(Nc3ncc4c(n3)-c3c(c(C(N)=O)nn3CCO)CC4)c2)CC1	1.85
C[C@@H](Oc1cc(-n2cnc3ccc(CN4CCN(C)CC4)cc32)sc1C(N)=O)c1ccccc1C(F)(F)F	0.34
COc1cc(OC)cc(-c2cc3cnc(N)nc3nc2NC(=O)NC(C)(C)C)c1	1.48
COC(=O)c1ccc2c(c1)NC(=O)/C2=C(\Nc1ccc(N(C)C(=O)CN2CCN(C)CC2)cc1)c1ccccc1 [Nintedanib (BIBF 1120)]	-0.82
Cc1[nH]c(/C=C2\C(=O)Nc3ccccc32)c(C)c1CCC(=O)O [Orantinib (TSU-68, SU6668)]	1.43
NC1(c2ccc(-c3nc4ccn5c(=O)[nH]nc5c4cc3-c3ccccc3)cc2)CCC1	-0.51
N#Cc1ccc2[nH]c(O)c(-c3ccc(CN4CCOCC4)cn3)c2c1	1.84
C=C[C@@](C)(/C=C/c1ccc(O)cc1)CCC=C(C)C [Bakuchiol]	1.1
Cn1cnc2c(F)c(Nc3ccc(Br)cc3F)c(C(=O)NOCCO)cc21	0.45
CC(C)(C)c1nc(-c2ccc(NC(=O)Nc3cccc(C(F)(F)F)c3)c3ccccc23)c2c(N)nccn12 [kira6]	9.79
CC1=C(C(=O)Nc2cc3cn[nH]c3cc2F)C(c2ccc(C(F)(F)F)cc2)CC(=O)N1 (centres undefined)	-0.19
Cc1cn(-c2cc(NC(=O)c3ccc(C)c(Nc4nccc(-c5cnccn5)n4)c3)cc(C(F)(F)F)c2)cn1 [Radotinib]	1.63
COc1ncc(-c2ccc3nccc(-c4ccnnc4)c3c2)cc1NS(=O)(=O)c1ccc(F)cc1F	1.21
CNC(=O)c1cc(COc2nnc(Nc3ccc(Cl)cc3)c3ccoc23)ccn1 [Telatinib]	0.92
COc1cc2nccc(Oc3ccc(NC(=O)C4(C(=O)Nc5ccc(F)cc5)CC4)cc3)c2cc1OC [Cabozantinib malate (XL184)]	0.45
C1=N/C2=N/c3ccc(OCCN4CCCC4)c(c3)COC/C=C/COCc3cccc(c3)C(=C1)N2 [Pacritinib (SB1518)]	2.89
N#Cc1cnc(Nc2cc(NC[C@H]3CNCCO3)c(C(F)(F)F)cn2)cn1	2.89
COc1cc(N2CCN(C)CC2)ccc1Nc1nccc(-c2cn(C)c3cnccc23)n1	0.45

Compound	thermal shift delta Tm [°C]
CC(C)(C)NS(=O)(=O)c1cncc(-c2cc(F)c3nc(N)nn3c2)c1	0.93
CCNC(=O)C#Cc1ccc2c(C(=Nc3ccc(CN(C)C)cc3)c3ccccc3)c(O)[nH]c2c1	1.1
O=C1NC(=O)[C@@H](c2cn3c4c(cccc24)CCC3)[C@@H]1c1c[nH]c2ccccc12 [Tivantinib (ARQ 197)]	0.06
O=S(=O)(c1cccc2c(I)cccc12)N1CCCNCC1	0.79
CCN1CCN(Cc2ccc(C(=O)Nc3ccc(C)c(Oc4ccc5c(c4)CC(=O)N5)c3)cc2C(F)(F)F)CC1	1.85
C[C@@H](Nc1cc(F)cc(F)c1)c1cc(C(=O)N(C)C)cc2c(=O)cc(N3CCOCC3)oc12	1.11
C[C@H](CN(C)C)Oc1nc(Nc2cc3cccc(Cl)c3cn2)cnc1C#N	1.3
CNC(=O)c1cc(Oc2ccc(NC(=O)Nc3ccc(Cl)c(C(F)(F)F)c3)cc2)ccn1 [Sorafenib]	3.61
COc1ccc(Cl)cc1NC(=O)Nc1cc(C)nc2ccccc12	3.02
O=C(c1cccc(Cl)c1F)N1CCN(Cc2cccc(Nc3nccs3)n2)CC1	0.86
CNC(=O)c1ccc(C)c(-n2c(C)cc(OCc3ccc(F)cc3F)c(Br)c2=O)c1	0.1
CCn1c(-c2nonc2N)nc2c(C#CC(C)(C)O)ncc(OC[C@H]3CCCNC3)c21	0.87
CCC[C@H](NC(=O)/C(C#N)=C/c1cccc(Br)n1)c1ccccc1 [Degrasyn (WP1130)]	-8.18
OC1CCC(Nc2ncc3nc(Nc4c(F)cc(F)cc4F)n([C@H]4CCOC4)c3n2)CC1 (some centres undefined) [Tanzisertib(CC-930)]	0.43
CN(C)C/C=C/C(=O)Nc1cc2c(Nc3ccc(F)c(Cl)c3)ncnc2cc1O[C@H]1CCOC1 [Afatinib (BIBW2992) Dimaleate]	2.11
Cc1cc(O)c(-c2ccc([C@@H](C)CN)cc2)c2c1[nH]c(=O)c1sccc12 [OTS514 hydrochloride]	0.75
Cc1ccc(F)c(NC(=O)Nc2ccc(-c3cccc4[nH]nc(N)c34)cc2)c1 [Linifanib (ABT-869)]	3.87
COc1cc(N2CCC(N(C)C)CC2)ccc1Nc1ncc(Cl)c(Nc2ccccc2P(C)(C)=O)n1	-0.8
